Data taken from ChEMBL document CHEMBL3988442, “University of Dundee, Small-Polar-MMV Screening Library” (2021).

What was measured:
[1] = biological target: T1, Aspartate--tRNA(Asp/Asn) ligase (Mycobacterium tuberculosis (strain ATCC 25618 / H37Rv)) (UniProt P9WFW3); assay: Assay for Asp RNA synthetase-1 from Mycobacterium tuberculosis; format: functional; set-up: scale not given: direction of the effect not stated beside the values; details: 30 µM; also: in the data most compounds retested in dose-response had high values
T1 sequence (whole entry): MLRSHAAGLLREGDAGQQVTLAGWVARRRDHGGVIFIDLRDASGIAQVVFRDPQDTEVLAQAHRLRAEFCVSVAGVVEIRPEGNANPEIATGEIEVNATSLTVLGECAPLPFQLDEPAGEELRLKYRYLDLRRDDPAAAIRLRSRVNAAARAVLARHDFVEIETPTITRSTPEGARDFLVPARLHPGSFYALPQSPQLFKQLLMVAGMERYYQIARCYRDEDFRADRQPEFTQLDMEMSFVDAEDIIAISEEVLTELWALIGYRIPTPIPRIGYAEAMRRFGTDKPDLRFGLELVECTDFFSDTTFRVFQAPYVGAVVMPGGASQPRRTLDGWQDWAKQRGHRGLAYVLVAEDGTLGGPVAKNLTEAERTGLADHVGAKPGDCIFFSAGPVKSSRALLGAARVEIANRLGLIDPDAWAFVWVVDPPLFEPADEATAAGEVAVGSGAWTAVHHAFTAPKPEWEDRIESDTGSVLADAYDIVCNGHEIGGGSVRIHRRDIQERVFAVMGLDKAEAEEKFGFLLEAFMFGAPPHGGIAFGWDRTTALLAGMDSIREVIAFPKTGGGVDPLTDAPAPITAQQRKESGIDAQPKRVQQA

[2] = biological target: Shiga toxin 2 (Escherichia coli O157:H7) (UniProt P09385+P09386); assay: E. coli 0.157:H7 Shiga Toxin SOP - stx2 screening assay; format: functional; set-up: scale not given: direction of the effect not stated beside the values; details: 30 µM

Compound: COc1cc(CNC(=O)NCc2c(C)cc(C)[nH]c2=O)ccc1C
- Percent Effect [1]: -3.59%
- Percent Effect [2]: -4.18%

Compound: NC(=O)COc1cccc(C(=O)N2CCCC(n3cccn3)C2)c1 (centres undefined)
- Percent Effect [1]: -6%
- Percent Effect [2]: -18.8%

Compound: CC(=O)N1CCC2(CC1)CC(Oc1ccccc1)CO2 (centres undefined)
- Percent Effect [1]: -1.48%
- Percent Effect [2]: -19.5%

Compound: CN1CC(=O)N(c2ccccc2)CC12CCN(CC1CC1)C2 (centres undefined)
- Percent Effect [1]: 3.68%
- Percent Effect [2]: -5.63%

Compound: CCOCC(=O)N1C[C@@H](O)[C@H](N(C)Cc2ccc(OC)cc2)C1
- Percent Effect [1]: -0.849%
- Percent Effect [2]: 14.7%

Compound: CCc1nnc2n1CCN(C(=O)c1cc3ccc(F)cc3nc1C)C2
- Percent Effect [1]: 1.79%
- Percent Effect [2]: 8.5%

Compound: COCCNC(=O)[C@H]1CN(c2nnc(C)s2)C[C@H]2OCC[C@@H]12
- Percent Effect [1]: -1.22%
- Percent Effect [2]: -23.9%

Compound: COc1ccc(CC(=O)N2CCCCC2Cn2cccn2)cc1OC (centres undefined)
- Percent Effect [1]: -2.34%
- Percent Effect [2]: -6.84%

Compound: CC(C)OCCCNC(=O)CN1CCC(N2CCN(C)C2=O)CC1
- Percent Effect [1]: -3%
- Percent Effect [2]: -14.1%

Compound: O=C(C1CC=CC1)N1CCc2c(COCc3ccncc3)cncc2C1
- Percent Effect [1]: -3.81%
- Percent Effect [2]: -51.1%

Compound: CCN(Cc1nc2c(cnn2C)c(=O)[nH]1)c1ccc(OC)c(OC)c1
- Percent Effect [1]: 2.9%
- Percent Effect [2]: -61.1%

Compound: CC(C)(C)c1nc(CN2CCCC(Cn3cncn3)C2)cs1 (centres undefined)
- Percent Effect [1]: 4.23%
- Percent Effect [2]: 13.2%

Compound: CCNS(=O)(=O)c1ccc(C)c(C(=O)N(C)Cc2ccco2)c1
- Percent Effect [1]: 2.92%
- Percent Effect [2]: 0.315%

Compound: Cc1ccc(C(=O)N2CCn3cc(CN4CCCCC4)nc3C2)o1
- Percent Effect [1]: 8.53%
- Percent Effect [2]: -27.2%

Compound: Cc1cnn(CCNCCCOc2ccccc2)c1
- Percent Effect [1]: -1.12%
- Percent Effect [2]: -1.37%

Compound: COCC1CC2(CCN(C(=O)c3cc(C)oc3C)CC2)CN1C(C)C (centres undefined)
- Percent Effect [1]: -2.27%
- Percent Effect [2]: -25.7%

Compound: CC(C(=O)NCc1cccc(N2CC=CC2)c1)n1cccn1 (centres undefined)
- Percent Effect [1]: -1.41%
- Percent Effect [2]: 27.1%
